KDM5B inh: KDM5B demethylase inhibition | Q9UGL1 | KDM5B demethylase, FDH-coupled NADH fluorescence (FDH is formaldehyde dehydrogenase) | Potency, µM (titrated, usually from 57.7 µM), hits mostly inhibitors | 2.6% of 220,000 active; active = well fitted inhibition curve with a large enough effect; also: 0% is about no effect; nearly all actives have a fitted effect of over 70% in size
Target sequence (Q9UGL1 whole entry, looked up): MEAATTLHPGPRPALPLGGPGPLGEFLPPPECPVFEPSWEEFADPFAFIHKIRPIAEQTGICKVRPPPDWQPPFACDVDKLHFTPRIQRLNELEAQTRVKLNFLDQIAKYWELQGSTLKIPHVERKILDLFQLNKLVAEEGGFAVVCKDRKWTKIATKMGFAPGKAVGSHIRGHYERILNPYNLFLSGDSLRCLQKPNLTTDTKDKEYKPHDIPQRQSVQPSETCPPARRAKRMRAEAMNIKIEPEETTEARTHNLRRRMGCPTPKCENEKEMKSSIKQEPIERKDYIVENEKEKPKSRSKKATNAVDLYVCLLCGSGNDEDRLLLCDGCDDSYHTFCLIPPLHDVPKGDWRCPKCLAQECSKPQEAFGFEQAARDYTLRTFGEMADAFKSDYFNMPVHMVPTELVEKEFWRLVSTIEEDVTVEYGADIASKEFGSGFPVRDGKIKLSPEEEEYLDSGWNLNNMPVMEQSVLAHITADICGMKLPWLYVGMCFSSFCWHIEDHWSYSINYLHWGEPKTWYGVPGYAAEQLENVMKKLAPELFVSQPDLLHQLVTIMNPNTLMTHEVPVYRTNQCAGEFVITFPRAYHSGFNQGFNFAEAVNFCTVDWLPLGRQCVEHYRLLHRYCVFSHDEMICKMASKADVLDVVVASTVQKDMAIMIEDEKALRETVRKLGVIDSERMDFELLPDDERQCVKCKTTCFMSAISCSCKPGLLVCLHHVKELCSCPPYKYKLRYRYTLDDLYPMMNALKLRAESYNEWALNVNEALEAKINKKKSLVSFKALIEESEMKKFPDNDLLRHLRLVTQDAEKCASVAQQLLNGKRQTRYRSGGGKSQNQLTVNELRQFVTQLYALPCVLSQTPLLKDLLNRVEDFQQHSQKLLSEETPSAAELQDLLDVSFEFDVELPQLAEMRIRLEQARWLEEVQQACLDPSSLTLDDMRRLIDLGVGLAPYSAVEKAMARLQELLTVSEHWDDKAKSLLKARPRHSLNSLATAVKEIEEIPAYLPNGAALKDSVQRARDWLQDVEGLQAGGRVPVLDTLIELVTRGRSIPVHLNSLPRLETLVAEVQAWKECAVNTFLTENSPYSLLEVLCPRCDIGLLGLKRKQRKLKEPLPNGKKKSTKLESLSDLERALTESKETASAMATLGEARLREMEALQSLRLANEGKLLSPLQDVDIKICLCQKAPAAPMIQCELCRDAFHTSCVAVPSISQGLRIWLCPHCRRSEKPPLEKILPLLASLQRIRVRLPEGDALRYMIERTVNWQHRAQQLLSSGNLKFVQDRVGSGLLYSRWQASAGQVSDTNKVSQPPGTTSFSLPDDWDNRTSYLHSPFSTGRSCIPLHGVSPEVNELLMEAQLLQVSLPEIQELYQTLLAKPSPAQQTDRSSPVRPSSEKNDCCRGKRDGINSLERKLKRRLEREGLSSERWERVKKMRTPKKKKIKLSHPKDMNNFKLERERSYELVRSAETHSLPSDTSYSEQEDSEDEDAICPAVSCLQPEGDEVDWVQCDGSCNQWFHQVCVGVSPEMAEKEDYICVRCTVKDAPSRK
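Measured: NADH fluorescence change, 30 min, RT. System: KDM5BΔAP 200 nM final, H3K4me3 peptide, α-KG, Fe(II), ascorbate, NAD⁺ plus FDH, pH 7.5 HEPES. Compounds: titrated, 10 min pre-incubation with enzyme.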
Starred values were filed as active, the others as inactive; i = inactive. Only a selection was taken, and hits are over-represented in it overall. Potency is read from the fitted curve at half-maximal effect.

SMILES | KDM5B inh
COc1ccc(-c2nc(C3CC3)nc3c2CCN(Cc2ccc(C(F)(F)F)cc2)CC3)cc1 | 50µM*
Cc1ccc(NC(=O)COC(=O)c2nc(-c3ccccc3)oc2C)c(C)c1 | i
O=C(C1CCCC1)N1CC2(CCCN(Cc3c[nH]c4ccccc34)C2)Cc2ccccc21 (configuration not stated) | i
COc1ccc(C(=O)c2ccccc2)c(OC(=O)c2ccccc2Sc2ccccc2C#N)c1 | i
COCCCNC(=O)c1cc(-c2ccncc2)nc2ccccc12 | i
CCCn1ccc2sc(C)c(C(=O)NCc3ccccc3)c2c1=O | i
CC(=O)c1ccc(N2CCN(C(=O)c3csc(-c4ccc(C)cc4)n3)CC2)cc1 | i
Clc1cccc(CSc2nc3ncccc3[nH]2)c1 | i
O=C(c1ccccc1F)N1CCN(C(=O)c2nnn3c2COC(c2ccccc2)C3)CC1 (configuration not stated) | i
CCN(CC)CCOc1ccc(NC(=O)c2nn(C)c(=O)c3ccccc23)cc1 | i
CN(C)CCCOCC1(C)COc2ccc(C(=O)N3CCOCC3)cc2N1 (configuration not stated) | i
Cc1cc(-c2nccc3c(=O)cc(N(C)C)oc23)ccn1 | 32µM*
NS(=O)(=O)c1ccc(NNC(=O)c2ccc(NS(=O)(=O)c3cccs3)cc2)c([N+](=O)[O-])c1 | i
O=C(Nc1cccc(Cl)c1F)C1CC(=O)N(C2CCCC2)C1 (configuration not stated) | i
O=C(N[C@H](C1CCNCC1)C1CC(O)C1)c1cccc(=O)[nH]1 (some centres not stated) | 22µM*
COc1ccc(C)cc1NC(=O)c1ccccc1OCC(N)=O | i
Cc1cc(=O)oc2cc(OCC(=O)OCC(=O)Nc3ccc(OC(F)F)cc3)ccc12 | i
COc1ccc(/C=C/c2ccc3c(c2)C(=O)N2CC[C@H](N)[C@H]2C(=O)N3)cc1 | 35µM*
CC(=O)Nc1ccc(CC(=O)N2CCc3c(nc4cc(-c5ccccc5)[nH]n4c3=O)C2)cc1 | 22µM*
CCn1nc(C)c(CN2CCC3(CC2)CN(c2ccncn2)CC3CO)c1C (configuration not stated) | i
O=C(Nc1ccccc1Cl)c1cc(=O)c2cc(Cl)ccc2o1 | i
CS(=O)(=O)c1ccc(CN2CCOC[C@H]2c2ncc(-c3ccncc3)[nH]2)cc1 | i
CC(=O)c1ccc(OCc2ccc(-c3ccccc3C#N)cc2)cc1 | i
CN1CCC2(Cc3ccccc3CN(C(=O)Cc3cccc(Cl)c3)C2)C1 (configuration not stated) | i
CC(C)CCN1CCOc2cc(C(=O)NCCOc3ccccc3)ccc2C1 | i
SMILES | KDM5B inh
COCCN1Cc2nc(Nc3ccccc3F)ccc2OCC1=O | i
COc1cccc(-c2nc3cnccn3c2NCCC(=O)N2CCCC(C)C2)c1 (configuration not stated) | 28µM*
CC(C)NC(=O)NC(=O)C(C)N(C)Cc1ccc(F)cc1 (configuration not stated) | i
Cc1csc(NC(=O)C2CC(=O)N(c3n[nH]c4ccccc34)C2)n1 (configuration not stated) | i
Oc1ccc(Cc2ccccc2)cc1 | i
CN1Cc2cccn2CC1CNC(=O)c1ccco1 (configuration not stated) | 28µM*
CC(C)NC(=O)c1ccc(-c2nnc3ccc(NC(=O)C4CCC4)cn23)cc1 | 25µM*
CCc1ncc(-c2c(-c3ccccc3)ncn2CCNc2cccnc2)cn1 | i
COc1ccc(C2C(C(=O)OC(C)(C)C)=C(C)N=C3SC=C(CC(=O)N4CCCC4)N32)cc1OC (configuration not stated) | i
O=C(NCc1ccccc1)C1CCN(c2cc(C(F)(F)F)ncn2)CC1 | i
CN(C)C[C@@H]1CN(c2ccncn2)C[C@H]1NC(=O)C1CC=CCC1 (some centres not stated) | i
CC(C)(CC(=O)O)CC(=O)N[C@H]1C[C@H]2C(=O)Nc3ccc(/C=C/c4ccccc4)cc3C(=O)N2C1 | 28µM*
Cc1nc2scc(C)n2c1/C=C/c1cc(C(=O)O)c2ccccc2n1 | i
c1ccc(CC2CNC2)cc1 | i
O=C(NCC(c1ccccc1)c1ccccc1)c1cc2ccccc2[nH]1 | i
O=C(c1cc(-c2ccc(Cl)cc2)on1)N1CCCC1 | i
Cc1cccc(-c2nc3cc(NC(=O)c4cccc([N+](=O)[O-])c4C)ccc3o2)c1 | i
CNC(=O)c1cc2cc(N(C)S(=O)(=O)c3ccc(Cl)cc3)ccc2s1 | i
CCC12CN3CC(CC)(CN(C1)C3c1ccco1)C2=O (configuration not stated) | i
O=C(CS(=O)(=O)Cc1ccccc1)Nc1ccc(F)cc1 | i
O=C1CN(C(=O)Cc2c[nH]c3ncc(-c4ccccc4)cc23)CCN1 | 40µM*
Cc1ccc(NC(=O)C2CCC(C(C)(C)C)CC2)cc1 (configuration not stated) | i
Fc1ccc(Cc2nc3nccc(-c4ccncc4)n3n2)cc1 | i
O=C1CSc2ccc(C(=O)OCC(=O)c3cccs3)cc2N1 | i
Cc1oc2c(c1C(=O)N1CCOCC1)CN(Cc1cccnc1)CC2 | i
SMILES | KDM5B inh
CC(C)(C)OC(=O)N1CCC(CNC(=O)c2ccc(F)cc2F)CC1 | i
COc1cccc(CN2CCc3nc(C(=O)Nc4cccnc4)oc3CC2)c1 | i
O=C1CO[C@H]2CN(C3CCC3)C[C@H]2N1Cc1ccc(F)cc1 | i
O=C(c1cc(-c2cccc(C(F)(F)F)c2)c2nncn2n1)N1CCCC1 | 50µM*
Cc1ccc(CN2CCN(CC(=O)NC3CCC(C(C)(C)C)CC3)CC2)o1 (configuration not stated) | i
Cn1ccnc1-c1ccc(N2CC[C@@]3(O)CCN(S(C)(=O)=O)C[C@H]3C2)nn1 | 32µM*
CN1CCN(Cc2ccc(Nc3ncc(-c4cncnc4)c4c3OCC4)cc2)CC1 | i
CNC(=O)c1cccc(-c2cnc3[nH]cc(CC(=O)Nc4ccccc4Cl)c3c2)c1 | i
O=C1CCN(Cc2ccncc2)CCCC(C(=O)NCCN2CCC(N3CCCCC3)CC2)CCN1 (configuration not stated) | i
CC(CCc1ccccc1)NC(=O)CNC(=O)c1cccs1 (configuration not stated) | i
CCOc1ccc(Oc2ccc(NC(=O)Cn3ncc4ccccc4c3=O)cc2)cc1 | i
CC(C)(C)c1ccnc(N[C@H]2CO[C@H]3[C@@H]2OC[C@@H]3NC(=O)c2cccs2)n1 | i
Cc1nc2scc(CC(=O)NCC(C)C)n2c(=O)c1-c1cc(C)n(-c2ccc(C(C)C)cc2)n1 | 28µM*
CCCCNCc1ccc(C)s1 | i
CC(Sc1ccccc1)C(=O)OCc1nc(N)nc(Nc2ccc(Cl)cc2)n1 (configuration not stated) | i
Cc1cccc(S(=O)(=O)N2CCCN(C)c3ccccc32)c1 | i
CC(C)(C)c1ccc(C(=O)NC(=O)COC(=O)c2ccccc2)cc1 | i
CC(C)C(=O)N(Cc1cc2ccccc2[nH]c1=O)c1ccccc1 | i
O=C(c1cccc(O)c1)N1CC(COc2ccccc2)C2(C1)CN(C(=O)c1cn[nH]c1)C2 (configuration not stated) | i
COc1ccc2cc(C(=O)N3CCN(C)CC3)[nH]c2c1 | i
Cc1cccc(NC(=O)N2CCC(CCNC(=O)c3cccs3)CC2)c1 | i
O=C(/C=C/N1CCN(C/C=C/c2ccccc2)CC1)C(F)(F)F | i
CCN(CC)S(=O)(=O)c1ccc(-c2nc(C#N)c(N3CCCCCC3)o2)cc1 | i

From PubChem BioAssay
